Columns and labels:
[1] = test system: Vero E6 infected with SARS-CoV-2; assay: morphology score (similarity to uninfected cells); higher = more like uninfected cells; conditions: 24 h
[2] = test system: Vero E6 infected with SARS-CoV-2; assay: SARS-CoV-2 infection rate relative to infected DMSO; higher = more infection, active = 60 or less; conditions: 24 h

SMILES | morphology score [1] | SARS-CoV-2 infection rate [2]
Cn1c(=O)c2c(ncn2CC2OCCO2)n(C)c1=O [doxofylline] (10 µM) | -0.118 | 106% (inactive)
CC[C@]1(O)C[C@@H]2CN(CCc3c([nH]c4ccccc34)[C@@](C(=O)OC)(c3cc4c(cc3OC)N(C)[C@H]3[C@@](O)(C(=O)OC)[C@H](OC(C)=O)[C@]5(CC)C=CCN6CC[C@]43[C@@H]65)C2)C1 [Vinblastine (sulfate)] (0.833333 µM) | -0.0326 | 102% (inactive)
CC(C)(O)CC(=O)NCCn1ccc2ncnc(Nc3ccc(Oc4cccc(C(F)(F)F)c4)c(Cl)c3)c21 (10 µM) | -0.138 | 114% (inactive)
O=C(Nc1cc(C(F)(F)F)ccc1O)Nc1cc(C(F)(F)F)ccc1O (10 µM) | 0.119 | 104% (inactive)
CC(=O)OCC(=O)[C@@]1(O)CC[C@H]2[C@@H]3CCC4=CC(=O)CC[C@]4(C)[C@H]3C(=O)C[C@@]21C [cortisone-acetate] (10 µM) | -0.0698 | 87.5% (inactive)
O=C(CCc1ccc(O)cc1)c1c(O)cc(O)cc1O [phloretin] (10 µM) | 0.241 | 104% (inactive)
CC(C(=O)O)c1ccc2c(c1)Cc1ccccc1-2 (configuration not stated) [cicloprofen] (10 µM) | -0.0564 | 100% (inactive)
CCCCCCCCCCCCc1ccc(S(=O)(=O)Nc2nncs2)cc1 (10 µM) | 0.158 | 93% (inactive)
Cc1cc(OCC(=O)O)cc(C)c1Cc1ccc(O)c(C(C)C)c1 [sobetirome] (10 µM) | 0.0763 | 103% (inactive)
C[C@]12C=CC(=O)N[C@@H]1CC[C@@H]1[C@@H]2CC[C@]2(C)[C@@H](C(=O)Nc3cc(C(F)(F)F)ccc3C(F)(F)F)CC[C@@H]12 [dutasteride] (10 µM) | 0.111 | 111% (inactive)
CCCCc1oc2ccc(NS(C)(=O)=O)cc2c1C(=O)c1ccc(OCCCN(CCCC)CCCC)cc1 [dronedarone] (0.833333 µM) | -0.0676 | 116% (inactive)
CCOc1cc(C(=O)Nc2ccc(Cl)c(-c3nc4ccccc4[nH]3)c2)cc(OCC)c1OCC (10 µM) | -0.0242 | 100% (inactive)
OC(c1ccc(-c2ccc(CN3CCN(Cc4ccncc4)CC3)cc2)c(F)c1)(C(F)(F)F)C(F)(F)F (10 µM) | -0.228 | 104% (inactive)
O=c1n(CCCN2CCN(c3cccc(Cl)c3)CC2)nc2ccccn12 [trazodone] (10 µM) | -0.132 | 116% (inactive)
Brc1c(NC2=NCCN2)ccc2nccnc12 [brimonidine] (10 µM) | 0.0346 | 106% (inactive)
O=C(CN1CCN(Cc2ccc3c(c2)OCO3)CC1)N1c2ccccc2Sc2ccccc21 [fenoverine] (10 µM) | 0.02 | 110% (inactive)
[N-]=[N+]=N[C@]1(CO)O[C@@H](n2ccc(N)nc2=O)[C@H](O)[C@@H]1O (10 µM) | 0.0194 | 109% (inactive)
COc1cc(/C=C/C(=O)CC(=O)/C=C/c2ccc(O)c(OC)c2)ccc1O [curcumin] (10 µM) | 0.548 | 61.5% (inactive)
N=C(NCCC[C@H](N)C(=O)O)N[N+](=O)[O-] [NG-nitro-arginine] (10 µM) | -0.0213 | 108% (inactive)
O=C(Nc1c[nH]nc1-c1nc2ccc(CN3CCOCC3)cc2[nH]1)NC1CC1 (0.833333 µM) | 0.0293 | 118% (inactive)
CC1=NN=C(c2ccc(N)cc2)c2cc3c(cc2C1)OCO3 (10 µM) | -0.0987 | 112% (inactive)
CCN(CC)C(=O)Nc1ccc(OCC(O)CNC(C)(C)C)c(C(C)=O)c1 (configuration not stated) [celiprolol] (10 µM) | 0.118 | 96.5% (inactive)
O=C(O)c1cc(O)c2c(Cl)cc(Cl)cc2n1 [5,7-dichlorokynurenic-acid] (10 µM) | -0.0314 | 104% (inactive)
O=C(COc1ccc(Cl)cc1)N[C@H]1CC[C@H](NC(=O)COc2ccc(Cl)cc2)CC1 (10 µM) | -0.175 | 106% (inactive)
CN1CCc2nc(C(=O)N[C@@H]3C[C@@H](C(=O)N(C)C)CC[C@@H]3NC(=O)C(=O)Nc3ccc(Cl)cn3)sc2C1 [edoxaban] (10 µM) | 0.0662 | 94.5% (inactive)
CC1=C(C(=O)OC(C)C)C(c2cccc([N+](=O)[O-])c2)C(C(=O)OC2CN(C(c3ccccc3)c3ccccc3)C2)=C(N)N1 (configuration not stated) [azelnidipine] (10 µM) | 0.295 | 71.5% (inactive)

Reference: the supplement of paper PMC13380429
